Test results taken from the supplement of paper PMC10849652.
Of roughly 7,900 targets only a part is listed; those with a hit were picked by preference. About 0.6% of all pairs of compound and target were hits.

How the values were obtained:
Test in all cases: log2 fold change, soluble protein after heating vs DMSO (PISA); higher = thermal stabilisation; K562 cells, 10 uM, 30 min; active = over 0.2 and 3.5 SD of the protein, either way, in both replicates (recomputed)
[1] = compound: C1=CC=C(C=C1)[C@H](COC2=CC3=C(C=C2)NC(=O)N3)NC(=O)C4=CC=CN(C4=O)CC5=CC(=C(C=C5)F)F
Method in brief: (§1)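 Soluble protein was defined as the supernatant after 21,000xg for 90 min. It came from K562 cells at 2×10^6 cells/mL given 10 μM compound for 30 min, heated in aliquots for 3 min across 48°C-58°C, pooled, and extracted in PBS with 0.5% NP-40 at 4°C, and was quantified by TMTpro 16plex LC-MS/MS with equalised channel sums. Thermal stability against control samples, from duplicates, is reported as log2 fold change.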

[2] = compound: CC1=C(SC2=C1C(=N[C@H](C3=NN=C(N32)C)CC(=O)N)C4=CC=C(C=C4)Cl)C
Method in brief: as §1

[3] = compound: CC1=C2C(=CC=C1)N=C(N(C2=O)C3=CC=CC=C3C)CN4C=NC5=C(N=CN=C54)N
Method in brief: as §1

[4] = compound: Cc1sc2c(c1C)C(c1ccc(Cl)cc1)=N[C@@H](CC(=O)OC(C)(C)C)c1nnc(C)n1-2
Method in brief: as §1

[5] = compound: c1ccc([C@@H]2C[C@H]2NC2CCNCC2)cc1
Method in brief: as §1

Sequence of UniProt P40425 (P40425 whole entry, looked up): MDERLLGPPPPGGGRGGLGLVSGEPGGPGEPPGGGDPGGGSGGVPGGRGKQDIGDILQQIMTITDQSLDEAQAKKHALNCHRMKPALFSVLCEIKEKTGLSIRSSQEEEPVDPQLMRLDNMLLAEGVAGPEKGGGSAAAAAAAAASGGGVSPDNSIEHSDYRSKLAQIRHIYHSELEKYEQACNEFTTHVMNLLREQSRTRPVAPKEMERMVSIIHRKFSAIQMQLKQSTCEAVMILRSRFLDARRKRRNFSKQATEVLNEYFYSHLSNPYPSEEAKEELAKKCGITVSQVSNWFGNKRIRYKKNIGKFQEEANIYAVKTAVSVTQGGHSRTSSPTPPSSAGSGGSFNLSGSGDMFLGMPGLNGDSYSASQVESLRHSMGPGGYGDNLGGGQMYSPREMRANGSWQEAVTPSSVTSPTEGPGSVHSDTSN
Sequence of UniProt P28072 (P28072 whole entry, looked up): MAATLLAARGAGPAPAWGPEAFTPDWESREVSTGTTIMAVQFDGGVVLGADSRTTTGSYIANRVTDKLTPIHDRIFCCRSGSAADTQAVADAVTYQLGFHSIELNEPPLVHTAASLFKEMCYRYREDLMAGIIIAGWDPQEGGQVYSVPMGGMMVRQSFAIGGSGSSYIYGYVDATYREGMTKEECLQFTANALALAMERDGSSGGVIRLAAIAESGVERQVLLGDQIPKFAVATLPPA
Sequence of UniProt O43242 (O43242 whole entry, looked up): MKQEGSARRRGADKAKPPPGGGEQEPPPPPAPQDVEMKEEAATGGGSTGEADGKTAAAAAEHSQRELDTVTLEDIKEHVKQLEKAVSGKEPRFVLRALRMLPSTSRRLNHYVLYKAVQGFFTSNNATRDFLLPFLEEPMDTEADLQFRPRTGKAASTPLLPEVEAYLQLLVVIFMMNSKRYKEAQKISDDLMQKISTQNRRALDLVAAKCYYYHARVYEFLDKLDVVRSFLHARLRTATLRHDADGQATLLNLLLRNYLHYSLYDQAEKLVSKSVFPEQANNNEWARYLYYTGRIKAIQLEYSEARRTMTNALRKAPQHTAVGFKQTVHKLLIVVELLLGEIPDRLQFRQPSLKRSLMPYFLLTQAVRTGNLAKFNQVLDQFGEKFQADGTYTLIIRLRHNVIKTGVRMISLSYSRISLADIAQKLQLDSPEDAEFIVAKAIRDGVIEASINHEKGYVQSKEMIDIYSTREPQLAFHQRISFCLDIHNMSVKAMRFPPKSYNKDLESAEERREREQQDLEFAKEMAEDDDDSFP
Sequence of UniProt O00408 (O00408 whole entry, looked up): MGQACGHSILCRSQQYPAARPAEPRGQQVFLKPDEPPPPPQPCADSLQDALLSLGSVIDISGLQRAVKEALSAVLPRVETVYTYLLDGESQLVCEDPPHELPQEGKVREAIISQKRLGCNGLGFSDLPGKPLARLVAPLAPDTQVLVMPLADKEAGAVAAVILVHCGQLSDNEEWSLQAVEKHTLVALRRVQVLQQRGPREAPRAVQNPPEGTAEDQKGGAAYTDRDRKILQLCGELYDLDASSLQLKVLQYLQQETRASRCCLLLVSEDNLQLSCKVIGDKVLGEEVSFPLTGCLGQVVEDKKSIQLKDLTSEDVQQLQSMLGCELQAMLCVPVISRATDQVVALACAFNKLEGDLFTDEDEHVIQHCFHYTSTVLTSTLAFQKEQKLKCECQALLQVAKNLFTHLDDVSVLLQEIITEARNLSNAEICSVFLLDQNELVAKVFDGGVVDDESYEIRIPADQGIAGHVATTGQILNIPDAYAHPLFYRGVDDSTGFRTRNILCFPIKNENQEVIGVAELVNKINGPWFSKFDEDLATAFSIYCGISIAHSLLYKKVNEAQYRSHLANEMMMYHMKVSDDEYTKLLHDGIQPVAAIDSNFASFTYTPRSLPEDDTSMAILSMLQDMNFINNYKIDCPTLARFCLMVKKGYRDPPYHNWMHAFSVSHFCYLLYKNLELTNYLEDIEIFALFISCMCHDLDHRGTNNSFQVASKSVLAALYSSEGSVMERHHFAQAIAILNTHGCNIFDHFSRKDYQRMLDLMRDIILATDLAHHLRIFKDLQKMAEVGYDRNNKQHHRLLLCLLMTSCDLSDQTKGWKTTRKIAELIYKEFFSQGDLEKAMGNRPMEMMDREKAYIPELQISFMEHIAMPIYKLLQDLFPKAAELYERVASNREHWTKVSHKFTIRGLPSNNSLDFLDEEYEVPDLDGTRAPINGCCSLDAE
Sequence of UniProt Q16537 (Q16537 whole entry, looked up): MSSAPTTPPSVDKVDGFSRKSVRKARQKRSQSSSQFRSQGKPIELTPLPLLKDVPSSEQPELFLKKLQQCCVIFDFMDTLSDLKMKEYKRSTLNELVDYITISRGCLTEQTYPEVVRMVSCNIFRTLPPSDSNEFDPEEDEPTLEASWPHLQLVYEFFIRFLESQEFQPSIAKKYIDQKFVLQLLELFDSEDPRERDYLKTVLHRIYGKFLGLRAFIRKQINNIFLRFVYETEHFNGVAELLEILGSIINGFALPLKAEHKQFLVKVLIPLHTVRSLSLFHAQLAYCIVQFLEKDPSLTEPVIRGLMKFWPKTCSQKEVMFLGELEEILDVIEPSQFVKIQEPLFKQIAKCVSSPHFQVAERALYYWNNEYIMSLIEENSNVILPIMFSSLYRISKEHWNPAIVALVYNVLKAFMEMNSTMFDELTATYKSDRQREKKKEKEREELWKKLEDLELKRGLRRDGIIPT
Sequence of UniProt P05423 (P05423 whole entry, looked up): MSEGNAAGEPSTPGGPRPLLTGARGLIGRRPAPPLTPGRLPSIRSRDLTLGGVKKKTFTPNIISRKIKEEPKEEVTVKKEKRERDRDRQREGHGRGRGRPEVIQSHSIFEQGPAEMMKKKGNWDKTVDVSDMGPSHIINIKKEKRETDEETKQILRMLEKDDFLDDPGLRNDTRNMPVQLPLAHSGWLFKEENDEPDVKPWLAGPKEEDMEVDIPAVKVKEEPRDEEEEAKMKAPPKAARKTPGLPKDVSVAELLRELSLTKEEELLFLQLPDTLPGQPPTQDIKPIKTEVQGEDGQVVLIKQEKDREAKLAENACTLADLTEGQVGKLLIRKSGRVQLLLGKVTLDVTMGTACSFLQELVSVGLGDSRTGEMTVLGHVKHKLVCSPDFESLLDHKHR
Sequence of UniProt Q00577 (Q00577 whole entry, looked up): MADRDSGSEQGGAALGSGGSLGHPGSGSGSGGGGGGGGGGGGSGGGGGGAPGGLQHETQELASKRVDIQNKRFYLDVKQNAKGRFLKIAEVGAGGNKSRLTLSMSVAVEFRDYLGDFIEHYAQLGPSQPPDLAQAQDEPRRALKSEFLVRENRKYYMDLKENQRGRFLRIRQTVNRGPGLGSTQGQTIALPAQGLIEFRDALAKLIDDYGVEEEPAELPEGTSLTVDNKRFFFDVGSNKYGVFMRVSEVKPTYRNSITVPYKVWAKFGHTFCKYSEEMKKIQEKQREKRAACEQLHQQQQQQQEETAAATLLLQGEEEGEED
Sequence of UniProt Q15111 (Q15111 whole entry, looked up): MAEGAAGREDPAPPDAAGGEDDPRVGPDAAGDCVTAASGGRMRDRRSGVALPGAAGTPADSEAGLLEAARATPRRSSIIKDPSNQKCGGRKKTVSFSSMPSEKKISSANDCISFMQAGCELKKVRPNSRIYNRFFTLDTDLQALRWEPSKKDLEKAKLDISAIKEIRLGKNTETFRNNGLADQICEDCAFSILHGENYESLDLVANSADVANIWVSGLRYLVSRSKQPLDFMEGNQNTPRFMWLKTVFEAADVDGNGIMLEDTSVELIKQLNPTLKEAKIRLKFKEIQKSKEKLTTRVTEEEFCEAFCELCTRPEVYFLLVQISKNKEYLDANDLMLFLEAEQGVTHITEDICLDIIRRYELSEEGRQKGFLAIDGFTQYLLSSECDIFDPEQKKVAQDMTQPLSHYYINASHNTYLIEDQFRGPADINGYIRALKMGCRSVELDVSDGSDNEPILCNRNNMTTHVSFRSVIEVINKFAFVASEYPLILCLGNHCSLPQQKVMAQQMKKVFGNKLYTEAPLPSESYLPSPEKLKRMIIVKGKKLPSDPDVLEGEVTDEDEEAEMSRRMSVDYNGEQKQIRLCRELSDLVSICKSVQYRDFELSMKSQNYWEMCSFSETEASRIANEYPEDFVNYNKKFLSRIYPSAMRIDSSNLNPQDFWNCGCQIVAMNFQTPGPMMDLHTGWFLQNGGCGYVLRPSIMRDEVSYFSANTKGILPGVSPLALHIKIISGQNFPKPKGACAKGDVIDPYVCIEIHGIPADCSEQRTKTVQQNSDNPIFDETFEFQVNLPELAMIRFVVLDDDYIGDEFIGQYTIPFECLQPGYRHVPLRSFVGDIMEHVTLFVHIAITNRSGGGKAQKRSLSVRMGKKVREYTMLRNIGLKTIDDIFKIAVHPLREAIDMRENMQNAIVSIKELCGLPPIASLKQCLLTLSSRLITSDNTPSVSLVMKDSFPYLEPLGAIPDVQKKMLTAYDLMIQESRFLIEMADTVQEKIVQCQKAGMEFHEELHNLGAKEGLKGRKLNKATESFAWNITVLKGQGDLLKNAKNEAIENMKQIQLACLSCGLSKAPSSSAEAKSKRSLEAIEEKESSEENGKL
Sequence of UniProt Q8TCG2 (Q8TCG2 whole entry, looked up): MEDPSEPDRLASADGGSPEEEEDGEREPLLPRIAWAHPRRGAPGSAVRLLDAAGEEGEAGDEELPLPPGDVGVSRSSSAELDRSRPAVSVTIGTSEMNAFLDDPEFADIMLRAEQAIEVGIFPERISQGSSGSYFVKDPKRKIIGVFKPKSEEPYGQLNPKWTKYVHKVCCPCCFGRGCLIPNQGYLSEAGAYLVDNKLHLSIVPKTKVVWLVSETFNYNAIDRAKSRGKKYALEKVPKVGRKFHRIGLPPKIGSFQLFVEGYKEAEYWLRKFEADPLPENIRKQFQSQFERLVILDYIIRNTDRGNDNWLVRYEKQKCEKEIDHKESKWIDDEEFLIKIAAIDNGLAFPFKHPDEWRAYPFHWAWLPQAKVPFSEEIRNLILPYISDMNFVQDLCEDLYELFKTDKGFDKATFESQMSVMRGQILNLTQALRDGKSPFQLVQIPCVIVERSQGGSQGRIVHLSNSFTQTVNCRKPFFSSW

| Target | log2 fold change [1] | log2 fold change [2] | log2 fold change [3] | log2 fold change [4] | log2 fold change [5] |
| --- | --- | --- | --- | --- | --- |
| PRKCQ (UniProt Q04759) | -0.064 (inactive) | 0.069 (inactive) | 0.104 (inactive) | 0.033 (inactive) | 0 (inactive) |
| POLR2M (UniProt Q6EEV4) | 0.092 (inactive) | 0.105 (inactive) | -0.002 (inactive) | -0.128 (inactive) | -0.107 (inactive) |
| PI4K2B (UniProt Q8TCG2) | 0.007 (inactive) | 0.031 (inactive) | 0.065 (inactive) | 0.024 (inactive) | -0.041 (inactive) |
| PDE2A (UniProt O00408) | 0.079 (inactive) | 0.08 (inactive) | 0.16 (inactive) | -0.024 (inactive) | 0.065 (inactive) |
| PPP2R5E (UniProt Q16537) | -0.045 (inactive) | 0.1 (inactive) | 0.105 (inactive) | -0.118 (inactive) | 0.05 (inactive) |
| PURA (UniProt Q00577) | 0.116 (inactive) | -0.403 (inactive) | -0.092 (inactive) | 0.298 (inactive) | 0.043 (inactive) |
| PEA15 isoform 2 (UniProt Q15121) | -0.014 (inactive) | 0.1 (inactive) | 0.116 (inactive) | -0.063 (inactive) | -0.015 (inactive) |
| PSMB6 (UniProt P28072) | 0.023 (inactive) | -0.057 (inactive) | -0.015 (inactive) | 0.019 (inactive) | 0.081 (inactive) |
| POLR2I (UniProt P36954) | 0.063 (inactive) | 0.104 (inactive) | -0.163 (inactive) | 0.194 (inactive) | -0.035 (inactive) |
| PSMD3 (UniProt O43242) | 0.028 (inactive) | -0.055 (inactive) | -0.006 (inactive) | -0.023 (inactive) | -0.011 (inactive) |
| POLR3B (UniProt Q9NW08) | -0.035 (inactive) | -0.02 (inactive) | 0.078 (inactive) | 0.04 (inactive) | -0.046 (inactive) |
| PBX2 (UniProt P40425) | -0.052 (inactive) | 0.082 (inactive) | -0.011 (inactive) | 0.051 (inactive) | -0.016 (inactive) |
| POLR3D (UniProt P05423) | 0.008 (inactive) | -0.072 (inactive) | -0.013 (inactive) | 0.056 (inactive) | 0.096 (inactive) |
| PPP1R35 (UniProt Q8TAP8) | 0.01 (inactive) | 0.006 (inactive) | 0.067 (inactive) | 0.03 (inactive) | 0.362 (active) |
| PPP2R5C isoform 5 (UniProt Q13362) | -0.039 (inactive) | 0.001 (inactive) | 0.084 (inactive) | -0.067 (inactive) | -0.029 (inactive) |
| PRPF38A (UniProt Q8NAV1) | 0.014 (inactive) | -0.011 (inactive) | 0.024 (inactive) | 0.007 (inactive) | 0.015 (inactive) |
| RAB11FIP1 (UniProt Q6WKZ4) | 0.041 (inactive) | 0.071 (inactive) | 0.086 (inactive) | -0.006 (inactive) | 0.046 (inactive) |
| PARL (UniProt Q9H300) | 0.017 (inactive) | -0.017 (inactive) | 0.045 (inactive) | 0.028 (inactive) | 0.031 (inactive) |
| PRG4 (UniProt Q92954) | 0.007 (inactive) | -0.044 (inactive) | -0.15 (inactive) | -0.309 (inactive) | -0.033 (inactive) |
| PLCL1 (UniProt Q15111) | 0.12 (inactive) | 0.073 (inactive) | 0.165 (inactive) | -0.029 (inactive) | 0.052 (inactive) |
| POLR2G (UniProt P62487) | 0.082 (inactive) | 0.176 (inactive) | 0.001 (inactive) | 0.167 (inactive) | -0.016 (inactive) |
| PRKAR1A (UniProt P10644) | 0.213 (inactive) | -0.019 (inactive) | 0.119 (inactive) | 0.041 (inactive) | -0.008 (inactive) |
| PNPLA4 (UniProt P41247) | 0.068 (inactive) | 0.158 (inactive) | 0.042 (inactive) | 0.099 (inactive) | 0.178 (inactive) |
| PPP4R3B (UniProt Q5MIZ7) | -0.014 (inactive) | 0.069 (inactive) | 0.134 (inactive) | 0.003 (inactive) | -0.005 (inactive) |
